Test results as given in ChEMBL document CHEMBL3988442, “University of Dundee, Small-Polar-MMV Screening Library” (2021).
Hit rate of the full screen: of about 69,000 compounds, about 1,000 (1.4%) showed an effect of 50% or more. The list comes from a sample in which strong results are over-represented; it also holds similar structures and randomly drawn compounds.

System: Leishmania donovani
Test: Leishmania intramacrophage assay
Format: functional, organism-based
Set-up: scale not given: in the data most compounds retested in dose-response had high values

## Cl.O=S(=O)(c1ccc(Cl)cc1)N1CCc2nc(C3CCNCC3)ncc2C1
30.3 µM, […]
  Percent Effect: -22.35%

## Cc1ccc(S(=O)(=O)N2CCc3nc(C4CCNCC4)ncc3C2)cc1.Cl
30 µM, 30.03 µM
  Percent Effect: -1.201%

## O=S(=O)(c1ccccc1Cl)N1CCc2nc(C3CCNCC3)ncc2C1
30 µM, 30.03 µM
  Percent Effect: 50.23%

## Cc1nc(C2CCCN2Cc2nc(C3CC3)no2)no1 (stereo unspecified)
30 µM
  Percent Effect: 21.89%

## CCCN(CCC)C(=O)c1cc(CN2CCC(O)CC2)on1
30.3 µM, […]
  Percent Effect: 36.24%

## CCn1ncc(Cn2cc(Cl)c(N)n2)c1C
30.3 µM, […]
  Percent Effect: -8.997%

## COc1ccnc(CNc2nc(C)nc(C)c2C)c1
30.3 µM, […]
  Percent Effect: 39.23%

## COc1ccnc(CNc2nc(C)nc3ccsc23)c1
30.3 µM, […]
  Percent Effect: 56.7%

## Cc1nc(NCc2noc(C3CCCO3)n2)c2sccc2n1 (stereo unspecified)
30.3 µM, […]
  Percent Effect: 29.04%

## CCc1csc(C2CCCN(C(=O)c3ccc4c(c3)OCO4)C2)n1 (stereo unspecified)
30.3 µM, […]
  Percent Effect: -18.73%

## Cc1ccc(S(=O)(=O)N2CC(C)Oc3ncccc32)c(F)c1 (stereo unspecified)
30.3 µM, […]
  Percent Effect: 21.87%

## CC1CN(S(=O)(=O)c2ccc(F)cc2F)c2cccnc2O1 (stereo unspecified)
30.3 µM, […]
  Percent Effect: 30.4%

## Cc1ccc(S(=O)(=O)N2CC(C)Oc3ncccc32)c(C)c1 (stereo unspecified)
30.3 µM, […]
  Percent Effect: 55.69%

## CN(CC1(CO)CCC1)C(=O)c1cc(COc2ccccc2F)[nH]n1
30.3 µM, […]
  Percent Effect: -17.63%

## COc1ccc2c(c1)CCCN(C(=O)NCC1CCCO1)C2 (stereo unspecified)
30.3 µM, […]
  Percent Effect: 6.687%

## COc1ccc2c(c1)CCCN(CC(=O)NCC1CCCO1)C2 (stereo unspecified)
30.3 µM, […]
  Percent Effect: 55.19%

## COc1ccc2c(c1)CN(CC(=O)NC1CCCC1)CC2
30.3 µM, […]
  Percent Effect: -7.68%

## CC(=O)NC(C)C(=O)N(Cc1ccc(C)c(C)c1)C1CC1 (stereo unspecified)
30.3 µM, […]
  Percent Effect: -3.591%

## COc1ccccc1-c1ncc(CN2CCCC[C@H](N(C)C)C2)s1
30.3 µM, […]
  Percent Effect: 36.23%

## COc1ccccc1-c1ncc(CN2C[C@H](O)[C@@H](N3CCCC3)C2)s1
30.3 µM, […]
  Percent Effect: 4.457%

## COc1ccccc1-c1ncc(CN2C[C@@H](N(C)C)[C@H](C(C)C)C2)s1
30.3 µM, […]
  Percent Effect: 52.36%

## CNC(=O)CN1CC[C@H]2CN(C(=O)c3ccc(C)cc3)C[C@H]2C1.O=C(O)C(F)(F)F
30.3 µM, […]
  Percent Effect: 2.501%

## CCN1CCn2c(C)cnc2C12CCN(C(=O)N(C)C)CC2.O=C(O)C(F)(F)F.O=C(O)C(F)(F)F
30.3 µM, […]
  Percent Effect: 6.426%

## CC(C)c1cc(C(=O)N2CCOCC2CC(=O)c2ccco2)nn1C (stereo unspecified)
30.3 µM, […]
  Percent Effect: -24.4%

## Cc1nn(-c2ccccc2Cl)c(C)c1CCC(=O)O
30.3 µM, […]
  Percent Effect: -26.02%

## NCC(c1ccccc1)N1CCc2sccc2C1 (stereo unspecified)
30 µM, 30.03 µM
  Percent Effect: 28.55%

## CC(C)c1ccc(C(CN)N2CCc3sccc3C2)cc1 (stereo unspecified)
30.3 µM, […]
  Percent Effect: 82.67%

## NCC(c1ccc(Cl)cc1)N1CCc2sccc2C1 (stereo unspecified)
30.3 µM, […]
  Percent Effect: 40.17%

## O=C(NCCSC1CCCC1)c1ccc(F)cc1F
30.3 µM, […]
  Percent Effect: 24.13%

## COc1ccccc1N1CCN(C(=O)Cn2nc(C)c(Cl)c2C)CC1
30.3 µM, […]
  Percent Effect: 31.83%

## c1ccc2oc(CCCN3CCCC(Cn4cncn4)C3)nc2c1 (stereo unspecified)
30 µM
  Percent Effect: 8.044%

## Cc1cc(C(=O)N2C[C@H]3CC[C@@H]2CN(Cc2ccccn2)C3)nc(C)n1
30.3 µM, […]
  Percent Effect: 16.91%

## CC(=O)Nc1ccc(CNCC(O)c2ccc(Cl)cc2)cc1 (stereo unspecified)
30.3 µM, […]
  Percent Effect: -0.7096%

## CC(C)Nc1ncnc2c1CCN(c1cc(C(F)(F)F)ncn1)CC2
30.3 µM, […]
  Percent Effect: 9.513%

## CCOc1ccccc1CNC(=O)N(CC)C(C)c1cccnc1 (stereo unspecified)
30.3 µM, […]
  Percent Effect: 14.76%

## CCN(C(=O)NCc1ccc(C)cc1OC)C(C)c1cccnc1 (stereo unspecified)
30.3 µM, […]
  Percent Effect: 51.84%

## CCN(C(=O)NCc1ccccc1OC(F)F)C(C)c1cccnc1 (stereo unspecified)
30.3 µM, […]
  Percent Effect: 43.41%

## Cc1ccc2c(n1)N(Cc1cccnc1)CCN(Cc1cnn(C)c1)C2
30.3 µM, […]
  Percent Effect: 76.22%

## Cc1ccc2c(n1)N(Cc1cccnc1)CCN(C(=O)C1CC=CC1)C2
30.3 µM, […]
  Percent Effect: -19.75%

## Cc1ccc2c(n1)N(CC1CC1)CCN(Cc1cnn(C)c1)C2
30.3 µM, […]
  Percent Effect: 26.83%

## Cc1nn(C)c(Cl)c1C1CCCN1C(=O)c1nccnc1N (stereo unspecified)
30 µM, 30.03 µM
  Percent Effect: 1.892%

## CC(NC(=O)NCCCn1cncn1)c1ccccc1Cl (stereo unspecified)
30 µM, 30.03 µM
  Percent Effect: -19.77%

## O=C(O)Cc1cnc(-c2c(Cl)cccc2Cl)s1
30.3 µM, […]
  Percent Effect: 39.96%

## CCc1ccc(CN2C[C@@H](c3nc(C)no3)C[C@H]3OCC[C@H]32)o1.O=C(O)C(F)(F)F
30.3 µM, […]
  Percent Effect: -6.961%

## Cc1noc([C@H]2C[C@H]3OCC[C@H]3N(Cc3ccc(F)cc3)C2)n1.O=C(O)C(F)(F)F
30.3 µM, […]
  Percent Effect: 51.58%

## Cc1noc([C@H]2C[C@H]3OCC[C@H]3N(Cc3ccc4c(c3)OCO4)C2)n1.O=C(O)C(F)(F)F
30 µM, 30.03 µM
  Percent Effect: 25.3%

## Cc1cccnc1NC(=O)c1ccc(F)c(S(=O)(=O)NC2CC2)c1
30.3 µM, […]
  Percent Effect: 2.163%

## CC(=O)Nc1ncc(S(=O)(=O)Nc2cccc(C)c2)s1
30.3 µM, […]
  Percent Effect: 11.84%

## CC(=O)Nc1ncc(S(=O)(=O)Nc2cccc(O)c2)s1
30.3 µM, […]
  Percent Effect: 53.03%

## CC(=O)Nc1ncc(S(=O)(=O)Nc2cccc(F)c2)s1
30.3 µM, […]
  Percent Effect: -21.07%

## CN(C)C(=O)COC[C@@H]1CC[C@H]2[C@H](CCN2c2ncccn2)O1.O=C(O)C(F)(F)F
30.3 µM, […]
  Percent Effect: 37.88%

## Cc1cnc(N2CC[C@@H]3OC(COCC(=O)N(C)C)CC[C@@H]32)nc1.O=C(O)C(F)(F)F (stereo partly specified)
30.3 µM, […]
  Percent Effect: 4.675%

## CCCN(CC)C(=O)c1cc(Cn2c(C)nc3ccccc32)[nH]n1
30.3 µM, […]
  Percent Effect: 56.73%

## COC(=O)CCCC(=O)N(C)CC1Cc2ccccc2CN1C (stereo unspecified)
30.3 µM, […]
  Percent Effect: 11.82%

## CSCCC1c2nc[nH]c2CCN1Cc1cc(Cl)ccc1O (stereo unspecified)
30 µM, 30.03 µM
  Percent Effect: 8.861%

## CN(C)C(=O)CC1CC2(CCN(CC3CC3)CC2)Oc2ccccc21.O=C(O)C(F)(F)F (stereo unspecified)
30.3 µM, […]
  Percent Effect: 9.368%

## CC(C)CNc1nc2c(cc1C(=O)NCC1CC1)CCNCC2
30.3 µM, […]
  Percent Effect: 79%

## COc1ccccc1Cc1cncc(N2CC(C(=O)O)C2)n1.Cl
30.3 µM, […]
  Percent Effect: 35.18%

## COc1cccc2c1OCC(CNc1cc(N)nc(SC)n1)C2 (stereo unspecified)
30.3 µM, […]
  Percent Effect: 21.08%

## CN(C)c1ccc(C(=O)N2CCC(c3cc4ncccc4[nH]3)CC2)cc1
30.3 µM, […]
  Percent Effect: -1.505%

## COc1ccc(CC(=O)N2CCC[C@@H](N)[C@@H]2c2ccccc2F)cc1.Cl
30.3 µM, […]
  Percent Effect: 50.59%

## Cl.c1cc(NCc2ccncc2)nc(C2CCCNC2)c1 (stereo unspecified)
30.3 µM, […]
  Percent Effect: 20.7%

## CN1CCCN(C(=O)c2nc3sccn3c2-c2ncc[nH]2)CC1
30.3 µM, […]
  Percent Effect: 0.9103%

## O=C(O)C(F)(F)F.O=C(O)C(F)(F)F.O=C(c1cccnc1)N1CCC[C@]2(C[C@H](Oc3ncccc3F)CO2)C1
30.3 µM, […]
  Percent Effect: 55.01%

## Cc1ccc(C)c(CSc2nnc([C@@H](N)C(C)C)o2)c1.Cl
30.3 µM, […]
  Percent Effect: -10.46%

## COc1ncccc1C(=O)N1CCC(c2nc3c(C)cccc3[nH]2)CC1
30.3 µM, […]
  Percent Effect: -25.37%
